# Assay results reported in ChEMBL document CHEMBL3988442, “University of Dundee, Small-Polar-MMV Screening Library” (2021).
# In all, about 48,000 compounds went through this assay and about 13,000 (27%) showed an effect of 50% or more. The list shows a part of the results.
# Tested on: Wolbachia pipientis
# Test: Anti-Wolbachia Cell-Based Screen
# Assay type: functional
# Set-up: scale not given: in the data most compounds retested in dose-response had high values
# Conditions: 5 µM
row,SMILES,Percent Effect [%]
1,Cc1nc(CNC(C)c2cccc(S(=O)(=O)N(C)C)c2)no1 (configuration not stated),-7.216
2,CCC(C)(NCC(N)=O)c1nccs1 (configuration not stated),-7.734
3,COCCN1CCC2(CC1)CC(Nc1ccc(C)nn1)CO2.O=C(O)C(F)(F)F (configuration not stated),-23.59
4,COCc1ccc(CNc2cnn(C(C)(C)C)c(=O)c2Cl)cc1,2.959
5,Cc1ccsc1C(=O)N1CC(C(=O)NC(C)C)C2(CCOCC2)C1 (configuration not stated),2.071
6,O=C(Cc1cccc(F)c1)NCCNCc1ccco1,-5.047
7,Cc1cc(C)n(CC(C)NCCn2nc(C)c(Cl)c2C)n1 (configuration not stated),9.985
8,COCCN1C(=O)CC[C@@H]2[C@H]1CCN2Cc1ccc(C)s1.O=C(O)C(F)(F)F,3.422
9,CSC(C)(C)CNC(=O)Nc1cccc(-c2nccn2C)c1,-14.94
10,CCc1nc(CNC2CCCCNC2=O)cs1 (configuration not stated),-6.937
11,O=C(NCCCc1ccncc1)C1CCCN(Cc2ccco2)C1 (configuration not stated),21.32
12,CCc1nc(CCn2ccc3nc(OC)c(C#N)cc3c2=O)no1,0.8236
13,CCn1c(C)cc(C(=O)N2CCCC(n3ccnc3C)C2)c1C (configuration not stated),101.9
14,CCCS(=O)(=O)N1CCC2(CCCC(=O)N2C)CC1,-27.87
15,CCc1nnc2n1CCN(C(=O)CN(C)Cc1ccccc1)C2,-3.292
16,Cc1nnc(N2CCC(CCN(C)C)CC2)c(C#N)c1C,18.81
17,CCc1nnc2n1CCN(Cc1csc(-c3ccccc3F)n1)C2,-7.505
18,OCCN1CCC(CNCc2cn(-c3ccccc3)nn2)CC1,3.58
19,O=C(CC1CC1)N1C[C@@H]2CCN(c3cccnc3)C[C@@H]2C1.O=C(O)C(F)(F)F,87.47
20,Cc1nc(C)n(CC(C)C(=O)N2CCCN(C3CCCC3)CC2)n1 (configuration not stated),-15.63
21,CC(NCc1cnn(C)c1)c1noc(-c2ccc(Cl)cc2)n1 (configuration not stated),2.096
22,Cc1nc2ccccc2nc1CN1CCOC(Cn2cccn2)C1 (configuration not stated),77.13
23,COCC(=O)Nc1ccnc(OCCN(C)C)c1,5.238
24,Cc1c(CN2CCCCC2)c(O)n(CCCO)c(=O)c1C#N,106.4

row,SMILES,Percent Effect [%]
1,COc1cc(C(=O)NCc2ccc3c(c2)CCCN3C)cc(OC)c1Br,103.6
2,CC(C)C(=O)N(C)Cc1nnc2n1CCCCC2,6.475
3,Cc1ccccc1CCCN(C)S(C)(=O)=O,5.397
4,Cc1nnc(N2C[C@H](OCc3ccncc3)[C@H]3OCCC[C@H]32)s1.O=C(O)C(F)(F)F.O=C(O)C(F)(F)F,-4.606
5,COc1ccccc1OC1CCN(C(=O)c2cnc(C)cc2C)CC1,-3.522
6,CCC[C@H]1CN(S(=O)(=O)c2ccc(Cl)cc2)C[C@@H]1NC(C)=O,12.77
7,Cc1ncsc1CCN(C)C(=O)CN1C(=O)OC[C@@H]1c1ccccc1,-3.352
8,CSCCC(O)C(=O)N1CCCN(Cc2cccnc2)CC1 (configuration not stated),-2.174
9,COc1ccc2c(c1)nc1n2[C@@H](CNC(=O)c2cccnc2)COC1,-6.986
10,Cc1c[nH]nc1C1CCCCN1C(=O)CNS(C)(=O)=O (configuration not stated),91.22
11,CN(Cc1ccccc1F)C(=O)CS(=O)(=O)Cc1ccc(Cl)c(Cl)c1,6.215
12,O=C(O)C(F)(F)F.O=c1cccnn1CC1CN(CC2CCCC2)Cc2nccn2C1 (configuration not stated),100.1
13,Cc1noc(C)c1CN1CCc2ncnc(-c3ccc(F)cc3)c2CC1.O=C(O)C(F)(F)F,85.48
14,COc1c(C(=O)N2CCNC(=O)C2)cnc2c1c(C)nn2C,124.2
15,Cc1cc(N2Cc3cnc(CC(C)C)nc3C2)nc(N)n1,-9.889
16,CCCN(CC1CC1)S(=O)(=O)c1ccc(NC(C)=O)cc1,9.5
17,COc1cccc(C2CCN(c3ccc4cc[nH]c4n3)C2)c1OC (configuration not stated),-24.45
18,CC(=O)Nc1cc(C(=O)Nc2cc(CC(C)(C)C)nn2C)ccc1F,-21.96
19,CCn1ccnc1C1CCCN(c2nccc3ccccc23)C1 (configuration not stated),-22.2
20,O=C(c1ccc2[nH]ccc2c1)N1Cc2nc(CN3CCCC3)oc2C1,-7.855
21,COC(=O)CCN(CC1CCCO1)C(=O)Cc1ccc(OC)c(OC)c1 (configuration not stated),2.857
22,Cn1cc(C(=O)N2CCC(c3nccn3Cc3ccncc3)CC2)cn1,-25.63
23,Cc1ccc(N2CCCN(C(=O)c3c(C)oc(C)c3C)CC2)nn1,8.16
24,CCOc1cc(C)nc(N2CCN(C(C)c3nc(C)no3)CC2)n1 (configuration not stated),-8.841

row,SMILES,Percent Effect [%]
1,CN(C)C(=O)N1CCN(C(=O)c2ccc(Cl)cc2)CC2(CNC(=O)C2)C1 (configuration not stated),-1.625
2,COc1ccc(Cl)cc1CS(=O)(=O)Cc1cc(C)on1,6.419
3,O=C(COCC(F)(F)C(F)F)N1CCC2(CCCN(CC3CC3)C2=O)C1 (configuration not stated),-8.945
4,COc1ccc(C(=O)NC2CC2)c(OC2CCN(CCCSC)CC2)c1,-3.444
5,CNC(=O)CCc1cccc(OC2CCCC2)c1,6.693
6,CNc1cc2c(nn1)CCN(C(=O)c1ccc3c(c1)OCO3)C2,105.8
7,Cn1nc(C2CCNC2)c2c(C(=O)NC3CC3)cc(C3CC3)nc21 (configuration not stated),110
8,CN(Cc1cn2c(n1)CN(C(=O)c1cccnc1)CC2)Cc1ccco1,-4.152
9,CNC(=O)COC(=O)c1ccoc1CN1c2ccccc2CC1C (configuration not stated),-15.23
10,Cc1ccc(S(=O)(=O)N(C)CC(C)O)c(F)c1 (configuration not stated),4.809
11,CCCc1nc(C)cc(N2CCNC(C(=O)Nc3ccc(C)nc3)C2)n1 (configuration not stated),-5.575
12,CN1CCCC(CCCc2cccnc2)(C(N)=O)C1 (configuration not stated),112
13,Cn1cccc1C(O)CNS(=O)(=O)c1ccccc1Br (configuration not stated),6.296
14,O=C(Cc1ccc2c(c1)OCO2)N1CCN(c2ccccc2Cl)C(=O)C1,2.346
15,Cc1cc(CN(C)C(=O)C(c2ccccc2C)N(C)C)on1 (configuration not stated),-6.719
16,CC(C)[C@@H]1CN(CCOc2ccc(Cl)cc2)C[C@H]1NS(C)(=O)=O,1.84
17,Cc1cn2c(n1)CCC(NC(=O)c1ccc(OCC3CC3)nc1)C2 (configuration not stated),-16.45
18,Cc1nc(C)c(CN2CCOC(CNc3cccnn3)C2)s1 (configuration not stated),87.52
19,CC(C)(C)Nc1c(C2CCCN(C(=O)C3CC3)C2)nc2ccccn12.Cl (configuration not stated),97.63
20,CC(C)c1nnc(CNc2ccc(SC(F)(F)F)cc2)o1,-0.02401
21,Cc1ncc2c(n1)CCN(C(=O)Cc1c(C)noc1C)C2,-7.344
22,Cc1noc2nc(C3CCN(CC4CCCCC4)CC3)cc(C(F)F)c12.Cl,130.1
23,Clc1ccc2cccnc2c1CN1CCn2c(nnc2C2CC2)C1,-29.6
24,CS(=O)(=O)Nc1cnn(Cc2cccc(Cl)c2)c1,81.71
